Tau ThT inhib: inhibitors of human tau fibril formation, thioflavin T binding | recombinant tau K18 P301L, heparin-induced fibrillization, ThT fluorescence | Potency, µM (titrated, usually from 57.4 µM), without a hit: at the highest dose activity, negative = inhibition, actives largely listed as inhibitors | 2.1% of 270,000 active | AID 1460; further: nearly all actives have a fitted effect of over 55% in size
Target sequence (P10636 561-689 P618L limits assumed): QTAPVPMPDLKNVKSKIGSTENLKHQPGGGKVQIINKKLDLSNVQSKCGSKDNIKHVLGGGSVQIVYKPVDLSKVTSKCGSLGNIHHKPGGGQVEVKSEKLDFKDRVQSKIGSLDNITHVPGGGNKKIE
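Using a mix of unlabeled (15 uM) and Alexa 594-labeled (0.24 uM) tau K18 P301L, heparin-triggered fibrillization over 6 hr at 37 C was scored by ThT fluorescence.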
Tau fluor cs: counter-screen for tau fibril formation inhibitors; tau K18 P301L (four-repeat tau fragment) Alexa594 fluorescence, heparin fibrillization; Potency, µM (highest dose often 57.7 µM), for the others: at the highest dose activity change, negative = decrease; 0.93% of 280,000 active; further: nearly all actives have a fitted effect of over 55% in size
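Human K18 P301L tau (15 uM unlabeled plus 0.24 uM Alexa 594-labeled, final) in 100 mM sodium acetate pH 7 was mixed with compound and 20 uM heparin and incubated 6 hr at 37 C.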
TRb SRC2 PPI: TRbeta-SRC2 interaction inhibition; TRbeta-SRC2 peptide binding, fluorescence polarization; receptor liganded with 1 µM T3; Potency, µM (titrated, usually from 106 µM), for the others: top-dose activity change, negative = inhibition, hits mostly inhibitors; 0.065% of 280,000 active; AID 1469;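 further: plate controls were bound peptide for no effect and peptide without receptor for full effect; nearly all actives have a fitted effect of over 50% in size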
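TRb LBD 0.6 uM + Texas Red SRC2 peptide 20 nM, 1 uM T3, Tris buffer w/ 5% DMSO; compound pinned, 5 h RT; FP read ex 555/em 632; normalized to unbound and bound controls.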
TR SRC2 fluor cs: alters Texas Red total fluorescence, flagging assay interference | TRb/SRC2 Texas Red total fluorescence interference | Potency, µM (highest dose often 106 µM), for inactives: top-dose fluorescence change, negative = quenching | 0.29% of 280,000 active; active means well fitted curve in either direction with a large enough effect; inconclusive means small, poorly fitted or top-dose-only effect
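Human TRβ ligand-binding domain (0.6 uM) and Texas Red SRC2 peptide (20 nM) in Tris buffer with 1 uM T3 and 5% DMSO were incubated with pinned compound for 5 hr at ambient temperature. Total fluorescence was computed as S + 2P (555/632 nm).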
Tau fibril FP: tau fibrillization inhibition (FP); P10636; K18 P301L tau heparin fibrillization, Alexa594 FP, 6 h; Potency, µM (top dose mostly 57.7 µM), without a hit: at the top dose activity, negative = inhibition, most hits filed as inhibitors; 0.39% of 280,000 active; AID 1468; further: nearly all actives have a fitted effect of over 55% in size
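Steps: dispense K18 P301L tau (15 uM plus 0.24 uM Alexa 594 tracer, final) in pH 7 sodium acetate; add compound; add heparin (20 uM final); incubate 6 hr, 37 C; add ThT (30 uM final); after 1 hr ambient, read FP.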
* = called active by the depositor; ? = inconclusive; . = not tested or not shown; [ ] = another dose, or the depositor's remark. This is a sample that favours compounds with a hit; in the whole collection about 3.1% have one here. Unless noted, the call rests on the fitted dose curve; in most records, active means well fitted curve in the direction sought with a large enough effect; inconclusive means small, poorly fitted or top-dose-only effect, or another doubt; inactive means no such curve, though single readings can be large; an effect the other way counts as inactive or inconclusive. Unless noted, on the % scale 0 is the no-effect control and ±100 the full control effect; potency means the concentration at half of the fitted maximal effect.

SMILES | Tau ThT inhib | Tau fluor cs | TRb SRC2 PPI | TR SRC2 fluor cs | Tau fibril FP
O=C(NCCSc1c(-c2ccc(Cl)cc2)[nH]c2ccccc12)c1ccc(S(=O)(=O)N2CCOCC2)cc1 | -6% | 4µM*[quencher] | 1% | -2% | -14%
COc1cccc(-c2cn3nc4c(nc3n2)CCCC4)c1 | 14µM* | -29% | -4% | -10% | ?
Cc1cc(N/N=C/c2ccc3c(c2)OCO3)nc2ccccc12 | . | -72% | 13% | -3% | 3%
Cc1nc(N2CCCC2)ncc1C(=O)NCc1cccc(Cl)c1 | -7% | -3% | 2% | 0% | -2%
CC(=O)Nc1ccc(S(=O)(=O)Oc2ccc(/C=N/NC(=O)c3ccc(Cl)cc3)cc2)cc1 | ? | ? | 14% | 3% | 13µM*
Cc1ccc(N=Nc2c(C)[nH]n(-c3ccccc3)c2=O)c(C)c1 | -18% | 11%[2.34 µM] | -1% | -1% | -4%
COc1ccc([C@H]2Oc3cc(O)cc(O)c3C(=O)C2[C@@H]2C(=O)c3c(O)cc(O)cc3O[C@@H]2c2ccc(OC)cc2)cc1 (stereo partly specified) | ? | -29% | ? | -22% | 18µM*
CC(=Nc1ccccc1O)c1sc2ccccc2c1O | 5µM* | 28µM*[quencher] | -8% | -2% | 18%
CC1=C/C(=N\OS(=O)(=O)c2ccccc2)C(C)=CC1=O | 14µM* | ? | 3% | -3% | ?
CCCCn1c(N)c(-c2nc3ccccc3s2)c2c([N+](=O)[O-])nn(CC)c(=O)c21 | ? | ? | 1% | -2% | 15%
COc1cc(CNC(=O)c2cnc(SC)nc2-c2ccccc2)cc(OC)c1OC | 4% | 3% | 9% | -9% | -7%
O=C(Nc1cccc(S(=O)(=O)N2CCOCC2)c1)c1cn(-c2ccccc2)nc1-c1ccccc1 | 6% | ? | 1% | 0% | 25µM*
COc1cccc(CNCCCSc2nnnn2C)c1 | 0% | 6% | -21% | 1000µM*[quencher] | 7%
O=C(COc1ccc(C(=O)O)cc1)Nc1cccc(C(F)(F)F)c1 | 1% | -5% | -5% | -1% | 8%
NC(=O)c1sc2nc3c(c(-c4ccco4)c2c1N)CCC3 | ? | -18% | -9% | -4% | 4%
COc1ccc(-c2cn[nH]c2-c2ccc(OCc3ccccc3)cc2O)cc1 | -14% | 6.3µM*[quencher] | 0% | -5% | ?
CCOC(=O)CN1C(=O)c2cccnc2Oc2ccccc21 | 1% | 0% | 5% | -1% | -4%
O=C(Nc1ccc(Nc2ccccc2)cc1)C(Cl)(Cl)Cl | ? | 7.9µM*[quencher] | -11% | -2% | 7%
Nc1nc(Nc2cccc(Cl)c2)sc1C(=O)c1ccc(F)cc1 | ? | 8.9µM*[quencher] | 5% | -4% | ?
Cc1ccc(O)c(N=Cc2ccc(C)s2)c1 | 22µM* | ? | -6% | -6% | ?
Cc1cccc(N2CCN(S(=O)(=O)c3ccc(-c4cnc(C5CC5)o4)cc3)CC2)c1C | 10% | -3% | 5% | 1% | 10%
CCOC(=O)c1c(NC(C)=O)c2c3c(sc2n1Cc1nc(-c2ccccc2Cl)oc1C)CCCC3 | -7% | -7% | -14% | 18µM*[quencher] | -5%
O=C(NC(=S)NCc1ccc(-c2nc3ccccc3s2)cc1)c1ccco1 | -8% | ? | -1% | 4% | ?
CCOc1ccccc1NC(=O)c1sc2nc(C)cc(C)c2c1N | -7% | -14% | 7% | 2% | -2%
CC(C)CCNC(=O)c1c[nH]c2ccc(S(=O)(=O)Nc3cccc(C(F)(F)F)c3)cc2c1=O | 6% | ? | 0% | 1% | 14µM*
N#Cc1c(-c2ccccc2)cc(-c2ccccc2)nc1SCC(O)CS(=O)(=O)Cc1ccccc1 (stereo unspecified) | ? | ? | 5% | -19% | ?
CCNc1cc(N2CCN(C3CCCCC3)CC2)c2noc3c2c1C(=O)c1ccccc1-3 | ? | -23% | -2% | 0% | 0%
